Measurements published in PubChem BioAssay (Tox21).
The source made the active and inactive calls. The call rests on the fitted dose curve; in most records, active means well fitted curve in the direction sought with a large enough effect in the repeat runs; inconclusive means weak or mixed curves; inactive means flat fitted curve, though single readings scatter.

Assay: qHTS assay to test for compound auto fluorescence at 535 nm (green) in HEK293 cells (AID 720680)
Settings: green autofluorescence 485/535 nm; series mostly up to 91.3 µM
Description: U.S. Tox21 Program National Center for Advancing Translational Sciences [NCATS] NIH Chemical Genomics Center [NCGC] U.S. Environmental Protection Agency [EPA] National Institutes of Environmental Health Sciences [NIEHS] National Toxicology Program [NTP] U.S. Food and Drug Administration [FDA] Tox21 Assay Overview: Compound auto fluorescence often interferes with screening of the compound library against various biological targets and signaling pathways. Some of these compounds may have fluorophoric properties. Such properties may interfere with the assay outputs resulting in false positives and/or negatives. To decrease such complications and ensure the compound activities are relevant in terms of biological response, the Tox21 10K compound library was screened for auto fluorescence. From the fluorophores used as reporter signals in our screening assays, the auto fluorescence equivalencies of compounds against three fluorophores have been evaluated: Triamterene, Fluorescein and Rose Bengal sodium for blue, green and red fluorescence, respectively. The fluorescence intensities were measured using Excitation/Emission wavelengths at 405/460nm, 485/535nm and 540/590nm for blue, green and red labels, respectively. This assay includes the green fluorescence data.
Tox21 Assay Protocol Summary: 2,000 HEK293 cells in 5 uL of culture medium containing 10% dialyzed FBS per well were dispensed into black wall/clear bottom 1536-well plates using a Multidrop Combi Dispenser (Thermo Scientific). The assay plates were incubated for 4-5 hr at 37C to allow cell attachment to the well bottom, followed by the transfer of 23 nL compound or DMSO vehicle by a pintool work station (Kalypsys, San Diego, CA). After the assay plates were incubated overnight at 37C and 5% CO2, fluorescence intensities in the assay plates were measured by an Envision (PerkinElmer, Shelton, CT) plate reader using three labels for measuring blue, green and red fluorescence at […] 460, 535 and 590nm respectively.
In the case of `CCCCCC(=O)O`, the outcome is reported as “inactive”.
For `CC(C)(C)c1cc(Cc2cc(C(C)(C)C)c(O)c(C(C)(C)C)c2)cc(C(C)(C)C)c1O`, the outcome was “inactive”.
In the case of `NC(=S)NNC(N)=S`, the outcome is reported as “inactive”.
In the case of `CCOC(=O)n1ccn(C)c1=S`, the outcome is reported as “inactive”.
For `O=C(O)CCCCCCCCC(=O)O`, the outcome was “inactive”.
For `CCCOC(=O)c1ccccc1`, the outcome was “inactive”.
For `CSc1ccc(Cl)cc1`, the outcome was “inactive”.
For `CC(C)(C#N)c1cc(Cn2cncn2)cc(C(C)(C)C#N)c1`, the outcome was “inactive”.
For `COC(=O)CCCC(=O)OC`, the outcome was “inactive”.
For `CN1C(=O)CC[C@H]1c1cccnc1`, the outcome was “inactive”.
In the case of `COc1ccc([N+](=O)[O-])cc1N`, the outcome is reported as “inactive”.
For `CCCCCCCO`, the outcome was “inactive”.
In the case of `CCCCOC(=O)c1ccc(N)cc1`, the outcome is reported as “inactive”.
With `CCc1ccccc1CC` the outcome was “inactive”.
With `CN(C)c1ccc(Cc2ccc(N(C)C)cc2)cc1` the outcome was “inactive”.
In the case of `CC(=O)OCc1ccccc1`, the outcome is reported as “inactive”.
With `COc1ccccc1OCC(O)CO` (stereo not given) the outcome was “inactive”.
In the case of `Cc1ccc2ncccc2c1`, the outcome is reported as “inactive”.
With `CC(=O)OC1CC(C)OC(C)O1` (stereo not given) the outcome was “inactive”.
In the case of `O=C(O)c1ccccc1C(=O)O`, the outcome is reported as “inactive”.
With `CCO[Si](CCC#N)(OCC)OCC` the outcome was “inactive”.
In the case of `C=CC(C)CCCC(C)(C)O` (stereo not given), the outcome is reported as “inactive”.
In the case of `CC(=O)OCCOC(C)=O`, the outcome is reported as “inactive”.
In the case of `NCCNCCN`, the outcome is reported as “inactive”.
For `CCCCCCC=O`, the outcome was “inactive”.
In the case of `CC(C)CC(C)O` (stereo not given), the outcome is reported as “inactive”.
In the case of `Cc1ccc(C(C)C)c(O)c1`, the outcome is reported as “inactive”.
With `CC(C)CCCCCCCOC(=O)CCCCC(=O)OCCCCCCCC(C)C` the outcome was “inactive”.
In the case of `C=C(C)C(=O)OCC(C)C`, the outcome is reported as “inactive”.
For `OCc1cccc(Oc2ccccc2)c1`, the outcome was “inactive”.
With `O=C1CCCC1` the outcome was “inactive”.
For `CNC(=O)Oc1ccc2c(c1)[C@]1(C)CCN(C)[C@@H]1N2C`, the outcome was “inactive”.
With `Brc1ccc(Br)c(Br)c1` the outcome was “inactive”.
In the case of `CC(C)(Oc1ccc(CCNC(=O)c2ccc(Cl)cc2)cc1)C(=O)O`, the outcome is reported as “inactive”.
For `C=CC(=O)OCCC(=O)O`, the outcome was “inactive”.
With `CC1(C)NC(=O)NC1=O` the outcome was “inactive”.
In the case of `CC(=O)Oc1ccc(C)cc1`, the outcome is reported as “inactive”.
For `C[Si]1(C)O[Si](C)(C)O[Si](C)(C)O[Si](C)(C)O1`, the outcome was “inactive”.
With `O=S(=O)(O)c1ccc(N=Nc2c(O)ccc3cc(S(=O)(=O)O)ccc23)cc1` the outcome was “inactive”.
For `CC(O)CC(C)(C)O` (stereo not given), the outcome was “inactive”.
